# D1 PAM: enhances dopamine response at the human D1 receptor; 360,000 tested, 0.036% active; AID 504651; potentiation, % at 10 µM; P21728; HEK293 TREx D1 cells, calcium flux, dopamine EC20 potentiation; in the data active means potentiation above about 30%
# TRHR PAM: allosterically enhances the human TRH receptor; P34981; TRHR cells, fluo-8 calcium fluorescence, EC20 TRH enhancement; enhancement, % at 2 µM; 360,000 tested, 0.66% active; in the data active means enhancement above about 30%
# Target sequence (P34981 whole entry, looked up): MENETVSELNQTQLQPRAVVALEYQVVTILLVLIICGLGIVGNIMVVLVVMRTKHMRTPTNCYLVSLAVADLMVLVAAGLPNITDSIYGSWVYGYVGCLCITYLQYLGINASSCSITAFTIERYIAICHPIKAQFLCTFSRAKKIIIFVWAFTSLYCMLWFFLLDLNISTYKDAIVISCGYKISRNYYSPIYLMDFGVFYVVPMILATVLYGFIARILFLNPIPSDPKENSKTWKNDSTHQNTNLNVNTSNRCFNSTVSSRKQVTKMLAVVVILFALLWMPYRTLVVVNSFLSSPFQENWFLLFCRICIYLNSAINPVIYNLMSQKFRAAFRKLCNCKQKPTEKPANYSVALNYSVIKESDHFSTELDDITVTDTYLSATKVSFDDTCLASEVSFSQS
#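 TRHR-expressing cells loaded with fluo-8 calcium dye were read kinetically (ex 480/em 530) during compound addition, then stimulated with an EC20 of TRH (10 nM final). Enhancement of the Gq-mediated intracellular calcium response was scored.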
# TRHR ag: TRH receptor (human) agonism. P34981. 360,000 tested, 0.18% active. activation, % at 2 µM. TRHR cells, calcium flux fluo-8, FDSS agonist mode
#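 Fluo-8-loaded TRHR cells; 10 s baseline, compound added, kinetic Ca2+ fluorescence read 1/s, agonist mode.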
# D1 antag: blocks dopamine activation of the human D1 receptor; HEK293 TREx D1 cells, calcium flux, dopamine EC80; stronger effect = lower value; activity change, negative = inhibition, % at 10 µM; 360,000 tested, 3.2% active; AID 504652; in the data active means activity change below about -30%
#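 Tetracycline-induced HEK293 T-REx cells with force-coupled D1 receptor were loaded with a no-wash calcium dye. Compound was added after a 10 s baseline and read kinetically for 180 s; EC80 dopamine was then added and calcium flux followed another 180 s.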
# D1 agonist: activates the human D1 dopamine receptor; P21728; HEK293 T-REx D1 cells, calcium flux, agonist mode; activation, % at 2 µM; 360,000 tested, 1% active; AID 504660
#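 Tetracycline-induced HEK293 TREx D1 cells, force-coupled to calcium signalling, were dye-loaded with a no-wash calcium kit. Compound was pin-added after a 10 s baseline. Fluorescence was read kinetically at 1 cycle/s for 180 s, with calcium rises flagged as agonism.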
# Hits are given with their value; – = inactive; · = no result shown. This is a sample that favours compounds with a hit; in the whole collection about 4.7% have one here. Unless noted, no stated cut-off is given here; in the data, active means activation above about 30%; inactive means the rest.
SMILES,D1 PAM,TRHR PAM,TRHR ag,D1 antag,D1 agonist
Cc1ccc(S(=O)(=O)NCC(=O)NC2CCCC2)cc1,–,–,–,–,–
Cc1ccc(CCNc2nc3c(S(=O)(=O)c4ccc(C)cc4)nnn3c3ccsc23)cc1,–,42,–,–,–
CCOC(=O)Cn1nc(C)cc1NC(=O)c1cc(OC)c(OC)c(OC)c1,–,–,–,–,–
CCC(C)NC(=O)CSc1nc(-c2ccc(F)cc2)cc(C(F)(F)F)n1 (stereo unspecified),–,–,–,–,–
Cc1cc(C)c(S(=O)(=O)NCC2CCC(C(=O)NCCc3ccccc3)CC2)c(C)c1 (stereo unspecified),–,–,–,–,–
CCC(=O)N1CCN(c2nc3c(C)cccc3s2)CC1,–,–,–,·,–
COc1ccc(C(=O)NCCCn2nc(C)cc2C)cc1S(=O)(=O)N1CCOCC1,–,–,–,–,–
COc1cccc(N2CC(C(=O)Nc3ccc(F)cc3)CC2=O)c1 (stereo unspecified),–,–,–,–,–
O=[N+]([O-])c1ccc(S(=O)(=O)NCCS(=O)(=O)N2CCN(c3ccccc3)CC2)cc1,–,–,–,–,–
CCOCCCN(Cc1ccco1)S(=O)(=O)c1csc(C(N)=O)c1,–,–,–,-49.9,–
COc1ccc(OC)c(-n2c(C)ccc2-c2ccc(S(C)(=O)=O)cc2)c1,–,–,–,-69,–
Cc1ccccc1-n1c(C)nnc1SCc1nc2ccccc2s1,–,–,–,–,–
C=CCn1c(SCCCC)nc(O)cc1=O,–,–,–,–,79
O=C(CCc1ccccc1)N=C1SC2CS(=O)(=O)CC2N1c1ccccc1F (stereo unspecified),–,–,–,–,–
CCc1ccc(NC(=S)NC2CC3CCC(C2)N3Cc2ccco2)cc1 (stereo unspecified),–,–,–,-76.7,–
CCOC(=O)c1ccc(NC(=O)c2ccccc2N(C)S(=O)(=O)c2ccccc2)cc1,–,–,–,–,–
O=C(Nc1ccc(F)cc1)OCCOc1ccc(Br)cc1,–,–,–,-55.0,–
C/C(=N\OCC(=O)N/N=C/c1ccccc1)c1cccs1,–,35,–,–,–
Cc1ccc(CNC(=O)C(=O)NCC2OCCN2S(=O)(=O)c2ccc(C)cc2)cc1 (stereo unspecified),–,–,–,–,–
Cc1cc(C)cc(NC(=S)NC2CC3CCCC(C2)N3CC(C)C)c1 (stereo unspecified),–,–,–,–,–
CCOC(=O)c1ccc(Nc2sc(C(=O)c3cccc([N+](=O)[O-])c3)c(N)c2C#N)cc1,–,–,–,-32,–
COc1ccc(C2=NS(=O)(=O)N(C)C(C(=O)Nc3cc(C)ccc3O)=C2)cc1OC,–,–,–,–,–
N#CC1=C(N)N(c2ccccc2)C(c2cccc([N+](=O)[O-])c2)C1(C#N)C#N (stereo unspecified),–,–,–,-30.3,–
O=C(C1=C[C@H](c2ccc(Br)cc2)C[C@H](OCc2ccc(CO)cc2)O1)N1CCOCC1,–,–,–,-33,–
CCN1C(=O)[C@H]2[C@@H](c3ccc(-c4ccc(Cl)c(Cl)c4)c(OC)c3)N[C@@](Cc3ccccc3)(C(=O)OC)[C@H]2C1=O,–,–,–,–,–
SMILES,D1 PAM,TRHR PAM,TRHR ag,D1 antag,D1 agonist
CCOC(=O)c1sc2nc(CC(=O)OC)nc(N(C)CCc3ccccn3)c2c1C,–,–,–,-30,–
Nc1nc(C2CC2)c(Sc2sc(N)nc2C2CC2)s1,–,–,–,-49,–
COc1ccccc1NC(=O)CSc1oc(-c2ccc(F)cc2)nc1S(=O)(=O)c1ccc(Br)cc1,–,–,–,–,–
CC(=O)Nc1ccc(S(=O)(=O)NCCN2CCNC2=O)cc1Cl,–,–,–,–,–
C=Cc1ncc(OC)c2c1[nH]c1ccccc12,–,–,–,-55,–
COc1ccc(-n2c(NCCN(C)C)nc3sc4c(c3c2=O)CCCCC4)cc1,–,–,–,–,56.0
Cc1cc(/C=C(\C#N)C(=O)NCC2CCCO2)c(C)n1-c1ccc(Cl)cc1 (stereo unspecified),–,–,–,-35,–
CCCCCCn1nc(C(=O)Nc2nc3c(s2)CCCC3)c2ccccc2c1=O,–,–,–,–,–
CCc1ccc(C(C)NC(=S)NCc2ccc(F)cc2)cc1 (stereo unspecified),–,–,–,–,76
COc1ccccc1CNC(=O)COc1cc2c(c3oc(=O)cc(C)c13)CCC(C)(C)O2,–,–,–,–,–
CCN(C(=O)CSc1nc(C)nc2sc(C)c(C)c12)C1CCS(=O)(=O)C1 (stereo unspecified),–,–,–,-33,–
CCOC(=O)c1cc2c(=O)n3ccccc3nc2n(CCCOC)c1=NC(=O)c1c(-c2ccccc2Cl)noc1C,–,–,–,–,–
CCCCOc1ccc(C(=O)Nc2cc(C)c(OCC(=O)N3CCOCC3)c(C)c2)cc1,–,–,–,-40,–
COC(=O)c1sc(C(C)(C)C)cc1CS(=O)(=O)c1ccc(Cl)cc1,–,–,–,-40,–
CCc1ccc2nc(N3CCC(C(=O)NCCC(C)C)CC3)sc2c1,–,–,–,–,–
O=C(Nc1ccccn1)[C@@H]1CCC(=O)N1C(=O)OCc1ccccc1,–,–,–,-31.3,–
COc1cccc(-c2cccc(NC(=O)C3CCN(Cc4nccs4)CC3)c2)c1,–,–,–,–,–
COc1ccc(NC(=O)c2n[nH]c(=O)c3ccccc23)cc1S(=O)(=O)N1CCCCC1,–,–,–,-39,–
Oc1cccc(/C=N\Nc2nncc(-c3ccccc3)n2)c1,–,–,–,-37,–
CCN1C(c2ccc(F)cc2)=CS/C1=C(\C#N)c1nnc2n1-c1ccccc1SC2,–,–,–,-35,–
O=C(Nc1ccccc1C(=O)NCCN1CCOCC1)c1ccc(Cl)cc1Cl,–,–,–,-31,–
COc1ccc(N2CCN(CCCNC(=O)Nc3ccccc3)CC2)cc1,–,–,–,–,–
O=C(CNC(=O)Cn1ccc2ccccc2c1=O)NCCCN1CCN(c2cccc(Cl)c2)CC1,–,–,–,-37,–
Cc1cccc(NC(=O)CSc2nc3[nH]c(=O)cc(O)c3s2)c1,–,–,–,-32,–
NC(=O)c1ccc(S(=O)(=O)N2CCSCC2)cc1,–,–,–,–,–
SMILES,D1 PAM,TRHR PAM,TRHR ag,D1 antag,D1 agonist
N#Cc1c(-c2cccnc2)c2c([nH]c1=O)-c1ccccc1OC2,–,–,–,-31,–
Cc1cc(F)ccc1NC(=O)C1CCN(C(=O)c2cnn(-c3ccccc3)c2-n2cccc2)CC1,–,–,–,–,–
COc1ccc(Nc2sc(C(=O)c3ccc(Cl)cc3)c(N)c2C(=O)Nc2ccccc2OC)cc1,–,–,–,-50.2,77.9
CCC(=O)NC(=S)Nc1ccc(NC(=O)c2ccccc2[N+](=O)[O-])cc1,–,–,–,–,–
O=C(OCn1nnc2ccccc2c1=O)c1cc(-c2ccccc2Cl)nc2ccccc12,–,–,–,–,–
COc1ccc(CCNC(=O)C(=O)NCC2OCCN2S(=O)(=O)c2ccc3c(c2)OCCO3)cc1OC (stereo unspecified),–,–,–,-75,–

# Bioassay records deposited in PubChem BioAssay by National Center for Advancing Translational Sciences (NCATS).
